Values joined by “and” are separate entries in the source; they are usually repeats but may differ in a detail not shown here. Identical values can stand only once. Results filed as inconclusive are left out. Active and inactive are the calls of the source. The call rests on the fitted dose curve; in most records, active means well fitted activation curve with a large enough effect; inconclusive means small, poorly fitted or top-dose-only effect; inactive means no such curve, though single readings can be large or run the other way.

Cellular tumor antigen p53 (Homo sapiens), sequence (P04637 whole entry, looked up): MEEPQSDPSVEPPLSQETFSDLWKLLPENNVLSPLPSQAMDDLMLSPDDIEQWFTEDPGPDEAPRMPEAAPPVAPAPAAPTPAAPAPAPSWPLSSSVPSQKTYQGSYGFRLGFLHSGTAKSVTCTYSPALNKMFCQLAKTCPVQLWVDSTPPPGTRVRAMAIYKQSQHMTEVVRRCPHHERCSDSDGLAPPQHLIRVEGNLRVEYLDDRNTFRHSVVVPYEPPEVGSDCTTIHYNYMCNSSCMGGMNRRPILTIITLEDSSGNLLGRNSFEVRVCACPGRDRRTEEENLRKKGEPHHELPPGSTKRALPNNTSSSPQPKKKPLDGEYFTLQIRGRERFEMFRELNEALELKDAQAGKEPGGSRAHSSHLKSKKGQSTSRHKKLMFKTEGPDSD

This assay concerns the target Cellular tumor antigen p53 (Homo sapiens) (UniProt P04637). Put plainly: Primary qHTS for small molecule compounds that upregulate eGFP-tagged delta133p53alpha (in N-terminal) cells. (AID 2060322).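 Further: cells pre-induced with doxycycline then dosed without doxycycline; series mostly up to about 56 µM; 0% = DMSO vehicle and 100% = reference activator; nearly all actives have a fitted effect of over 75% in size.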 To be noted: NCI-H358 eGFP-delta133p53alpha fluorescence, 24 h; activation: active compounds read high. The text has this:
Assay Development and Screening Technology
National Center for Advancing Translational Sciences (NCATS),
National Institute of Health (NIH), Rockville, Maryland
Cellular senescence (CS) is one of the hallmarks of aging and age-related diseases. Senescent cells are characterized by an irreversible growth arrest, an increase in senescence-associated beta-galactosidase (SA-beta-gal) activity and p16INK4a expression, an activation of the DNA damage response pathways, and the emergence of a senescence-associated secretory phenotype (SASP).
Delta133p53alpha, a human/primate-specific p53 protein isoform, delays or inhibits the induction of CS and SASP in various types of human cells, including progeria-derived fibroblasts, primary normal astrocytes, and CD8+ T lymphocytes. Induction of delta133p53alpha with small molecule compounds may provide therapeutic opportunities for inhibition of senescence/SASP-associated pathologies in progeria syndromes, astrocyte-mediated neuroprotection in neurodegenerative diseases, and possibly prevention and treatment of a wider range of senescence- and aging-associated diseases.
Here we report the development and validation of a cell-based quantitative high throughput screening (qHTS) assay in 1,536-well format. This qHTS assay uses the NCI-H358 cell line with doxycycline-inducible expression of enhanced green fluorescent protein (eGFP)-tagged delta133p53alpha, which allows efficient and highly quantitative measurement of the protein levels.
PROTOCOL TABLE (as described by Inglese J, Shamu CE and Guy RK. 2007)
SEQUENCE No. (e.g., 1, 2, 3, etc.); […] (e.g., Cells, Incubation, Reagent, etc.); VALUE; DESCRIPTION.
1; Cells; 4uL; 800 doxycycline treated cells / well in doxycycline-free media, 1536-well black, clear-bottom low base Aurora microplates.
2; Compounds; 23 nL; Kalypsis pin tool (Wako) equipped with 1536-well pin heads, 5-azacytidine positive control.
3; Incubation; 24 hr; 37C, 5% CO2; 95% relative humidity.
4; Aspiration; 1x; BioTek EL406 washer dispenser (Agilent).
5; Fixing; 3.5% paraformaldehyde, BioTek EL406 washer dispenser (Agilent).
6; Washing; 1x PBS; BioTek EL406 washer dispenser (Agilent).
7; Nuclei staining; 1:1000 dilution of Hoechst 33342 (Thermofisher), BioTek EL406 washer dispenser (Agilent).
8; Incubation; 20 min; in the dark at room temperature.
9; Washing; 2x, 1x PBS (ThermoFisher), BioTek EL406 washer dispenser (Agilent).
10; Reagent; 10 uL; 1x PBS per well, sealed with clear adhesive tape.
NOTES (numbers refer to sequence numbers above).
1. NCI-H358 cells expressing eGFP-tagged delta133p53alpha were grown in T75 culture flasks and treated with doxycycline for 24h, at 10 ng/ml for eGFP-D133p53a cells (N-terminal cell) and 100 ng/ml for D133p53a-eGFP cells (C-terminal cells). Cells were trypsinized, counted using a Counted 3 Automated Cell Counter (Thermo Fisher), and diluted to a concentration of 200,000 cells/ml. A Multidrop Combi Reagent Dispenser (ThermoFisher) was used to dispense 800 cells/well in […] of doxycycline-free media, into 1536-well black/clear bottom low base plates (AuroraMicroplates).
2. After plating cells, 23 nl of compound library, DMSO vehicle control or positive control (5-azacytidine) were transferred by Pin Tool (Wako). The plate map layout was the same for each plate: (column 1) non-doxycycline treated cells + DMSO vehicle control; (column 2) doxycycline treated cells + DMSO vehicle control baseline; (column 3) doxycycline treated cells + positive control 57.5 uM final concentration 5-azacytidine; (column 4) doxycycline treated cells + serial dilution of 5-azacytidine, 16-point 1:2 titration spanning 1.8 nM to […] final concentration; (columns 5-48) doxycycline treated cells + titration of library compounds.
3. Cells were incubated at 37 °C, 5 % CO2, 95% RH with breathable metal lid for 24h.
4-10. […] After two washes, 10 ul of 1X PBS (Thermo Fisher) was dispensed to each well. Clear adhesive plate seals (VWR) were applied and plates stored at 4 °C.
11. […]
In general terms: In qHTS, concentration-response curves come from the screen itself.
Regarding `CC1(C)CCC2=C(O1)c1ccccc1C(=O)C2=O`, the activation was -0.948% (inactive).
Next, `Cc1cc(C2CCCCC2)n(O)c(=O)c1`: 25.4% (inactive); `CCN(CC)CCOc1ccc(C(O)(Cc2ccc(Cl)cc2)c2ccc(C)cc2)cc1` (stereo not given): -6.69% (inactive); `Cc1c(C(N)=O)cc([N+](=O)[O-])cc1[N+](=O)[O-]`: -8.37% (inactive).
Then `COc1ccc(CCc2nc3cc(-c4c(C)noc4C)ccc3n2CC(C)N2CCOCC2)cc1Cl` (stereo not given), with 3.67% (inactive); and `CC(C(=O)O)c1ccc2c(c1)[nH]c1ccc(Cl)cc12` (stereo not given), with 8.47% (inactive) and -3.82% (inactive).
On to `Clc1ccc2c(N3CCN(CCCN4CCN(c5ccnc6cc(Cl)ccc56)CC4)CC3)ccnc2c1`, for which the activation is 26.5% (inactive).
Then `CN/C(=C\[N+](=O)[O-])NCCSCc1csc(CN(C)C)n1`, with -0.837% (inactive).
For the compound `CC1(C)[C@@H](O)CC[C@]2(C)[C@H]3C(=O)C=C4[C@@H]5C[C@@](C)(C(=O)O)CC[C@]5(C)CC[C@@]4(C)[C@]3(C)CC[C@@H]12`, the activation was 29.7% (inactive).
Then `CC(=O)O[C@@H]1[C@H](O[C@@H]2O[C@H](CO)[C@@H](O)[C@H](O)[C@H]2O)[C@@H](O[C@@H]2O[C@@H](C)[C@H](O)[C@@H](O[C@@H]3O[C@H](CO)[C@@H](O)[C@H](O)[C@H]3O)[C@H]2O)[C@H](OC(=O)C23CCC4(C)C(=CCC5C6(C)CC(O)C(O[C@@H]7O[C@H](C(=O)O)[C@@H](O)[C@H](O)[C@H]7O)C(C)(C(=O)O)C6CCC54C)C2CC(C)(C)CC3O)O[C@@H]1C` (stereo not given in full), with 22.9% (inactive); and `CC(=O)Nc1cccc(-n2c(=O)n(C3CC3)c(=O)c3c(Nc4ccc(I)cc4F)n(C)c(=O)c(C)c32)c1`, with -5.24% (inactive) and -3.57% (inactive).
Then `CCC(=O)Oc1ccc2c(c1)CC[C@@H]1[C@@H]2CC[C@@]2(C)[C@H]1C[C@@H](OC(=O)CC)[C@@H]2OC(=O)CC`, with -8.47% (inactive); and `COc1ccc2c3c1O[C@H]1C[C@@H](O)C=C[C@@]31CCN(C)C2`, with 27.7% (inactive).
Then `Nc1ccc(O)c(C(=O)O)c1`, with -19.2% (inactive); and `CCC1(O)CC2CN(CCc3c([nH]c4ccccc34)[C@@](C(=O)OC)(c3cc4c(cc3OC)N(C=O)C3[C@]45CCN4CC=C[C@@](CC)([C@@H](OC(C)=O)[C@]3(O)C(=O)OC)[C@H]45)C2)C1` (stereo not given in full), with 32.1% (inactive).
Take `CC(C)(O)C(O)C(=O)OCc1ccc(O[C@@H]2O[C@H](CO)[C@@H](O)[C@H](O)[C@H]2O)cc1` (stereo not given in full): the activation is 8.4% (inactive).
Take `C=C(C)C1Cc2cc(C(=O)OC3OC(CO)C(O)C(O)C3O)ccc2O1` (stereo not given): the activation was 9.92% (inactive).
Then `CCCCCCCCCC(=O)N[C@@H](Cc1c[nH]c2ccccc12)C(=O)N[C@H](CC(N)=O)C(=O)N[C@@H](CC(=O)O)C(=O)N[C@@H]1C(=O)NCC(=O)N[C@@H](CCCN)C(=O)N[C@@H](CC(=O)O)C(=O)N[C@H](C)C(=O)N[C@@H](CC(=O)O)C(=O)NCC(=O)N[C@H](CO)C(=O)N[C@@H]([C@@H](C)CC(=O)O)C(=O)N[C@@H](CC(=O)c2ccccc2N)C(=O)O[C@@H]1C`, with -9.73% (inactive) and 21% (inactive).
Then `CCCS(=O)(=O)Nc1ccc(F)c(C(=O)c2c[nH]c3ncc(Cl)cc23)c1F`, with 27.8% (inactive) and 12.5% (inactive).
Next, `CNCCC(Oc1ccccc1OC)c1ccccc1` (stereo not given): -3.68% (inactive); `CC1=C(c2ccc(NC(=O)c3c(F)cccc3F)cc2)CN(c2nccs2)CC1`: 21.7% (inactive); `O=C(Nc1ccn(Cc2c(F)cccc2C(F)(F)F)n1)c1c(F)cccc1F`: 1.67% (inactive).
Take `CCN1C(=O)C=CC1=O`: the activation was -15.7% (inactive).
Next, `Cn1c(=O)cc(N2CCCC(N)C2)n(Cc2ccccc2C#N)c1=O` (stereo not given): 0% (inactive); `Cn1cc(S(C)=O)c(=O)c2ccc(F)cc21` (stereo not given): -7.53% (inactive).
Turning to `O=C(O)c1n[nH]c2c1C[C@H]1C[C@@H]21`, the activation is -8.11% (inactive).
Next, `COc1ccc(CC2=NN3C([C@@H](CCc4ccccc4)[C@@H](C)O)=NC(C)C3C(=O)N2)cc1OC` (stereo not given in full): -13.9% (inactive).
Then `C/C(=C1\CCOC(=O)S1)N(C=O)Cc1cnc(C)nc1N`, with -5.86% (inactive); and `CC(=O)OC(CSC1CCC(=O)OC(C)CCC(=O)C1)C(=O)O` (stereo not given), with -6.87% (inactive); and `CC1=C(C(=O)O)N2C(=O)[C@@H](NC(=O)[C@H](N)c3ccccc3)[C@H]2SC1`, with -27.6% (inactive).
Then `CC1CCC2C(C)(C)[C@H](O)CC[C@]2(C)C12Cc1c(O)cc3c(c1O2)CN(C(CCC(=O)O)C(=O)O)C3=O` (stereo not given in full), with -2.29% (inactive); and `CNC[C@H](O)[C@@H](O)[C@H](O)[C@H](O)CO`, with -10% (inactive); and `C[C@H](Cc1ccc(O)c(O)c1)[C@@H](C)Cc1ccc(O)c(O)c1`, with 8.19% (inactive).
For `C=C1c2cccc(O)c2C(O)=C2C(=O)[C@@]3(O)C(O)=C(C(N)=O)C(=O)[C@@H](N(C)C)[C@@H]3[C@@H](O)[C@H]12`, the activation is 22.8% (inactive).
Next, `CCCc1cc2c(N3CCN(C4=NCC(C)(C)S4)CC3)ncnc2s1`: -16.2% (inactive); `CC1CCC2C(C)(C)CC(C)(CO)C2(O)C1C(=O)O` (stereo not given): 15.3% (inactive); `C/C(=C/CO)CC[C@@H]1[C@@]2(C)CCC[C@](C)(C(=O)O)C2CC[C@@]1(C)O` (stereo not given in full): 27.7% (inactive).
Next, `C[C@]12CC[C@@H]3c4ccc(O)cc4CC[C@H]3[C@@H]1CC[C@@H]2O`: 63.8% (inactive).
Next, `COC(=O)C1=CO[C@@H](O[C@@H]2O[C@H](CO)[C@@H](O)[C@H](O)[C@H]2O)C2C1CC(O)C2C` (stereo not given in full): 2.29% (inactive); `CC(=O)c1c(C)cccc1O[C@@H]1O[C@H](CO)[C@@H](O)[C@H](O)[C@H]1O`: 13% (inactive).

(Values after PubChem BioAssay (NCATS).)
